From the antibiotic and cytotoxicity screens of Wong et al. (2023) come the findings set out here.

Each structure is given as a SMILES string. Among all 39,000 compounds or so, about 1,500 (3.8%) were called active. The list comes from a sample in which actives are over-represented; it also holds similar structures and randomly drawn compounds.

The test concerns HSkMC (human skeletal muscle cells). Description: cytotoxicity call (relative viability < 0.9). The following applies: 10 µM.
As to `C[C@@H]1CCCCO[C@@H](CN(C)Cc2ccc(Cl)c(Cl)c2)[C@H](C)CN([C@@H](C)CO)C(=O)c2cc(NC(=O)Nc3ccc4c(c3)OCO4)ccc2O1`, the cytotoxicity call is “inactive”.
For `C[C@H](CO)N1C[C@H](C)[C@@H](CN(C)Cc2ccc(Cl)c(Cl)c2)OCCCC[C@H](C)Oc2ccc(NC(=O)c3ccccc3)cc2C1=O`, the cytotoxicity call is “inactive”.
For the compound `Cn1nc(Cn2ccnc2)c2c1CN(CCO)C2`, the cytotoxicity call is “inactive”.
The entry for `CO[C@H]1CN(C)C(=O)c2ccc(NS(=O)(=O)CC(F)(F)F)cc2OC[C@@H](C)N(C(=O)NC(C)C)C[C@@H]1C` is “inactive”; for `COCC#Cc1ccc2c(c1)O[C@H](CN(C)S(=O)(=O)c1ccc(F)cc1)[C@H](C)CN([C@@H](C)CO)S2(=O)=O` it is “inactive”.
With `COC(=O)c1cccnc1` the entry was “inactive”; with `O=C(C[C@@H]1CC[C@H]2[C@@H](COC[C@H](O)CN2S(=O)(=O)c2ccc(Cl)cc2)O1)NCCN1CCCC1`, “inactive”; with `COc1ccc(NC(=O)Nc2ccc3c(c2)C(=O)N([C@H](C)CO)C[C@@H](C)[C@H](CN(C)S(=O)(=O)c2ccc(Cl)cc2)OCCCC[C@@H](C)O3)cc1`, “inactive”.
With `N=C(C[n+]1ccccc1)NO`, the cytotoxicity call was “inactive”.
The entry for `COCC(=O)Nc1ccc2c(c1)C(=O)N(C)[C@@H]1CC[C@@H](CC(=O)NCc3ccc(OC)cc3)O[C@@H]1CO2` is “inactive”.
With `C[C@@H]1CN([C@@H](C)CO)C(=O)c2cc(NS(=O)(=O)c3ccccc3)ccc2O[C@H]1CN(C)Cc1ccc(-c2ccccc2)cc1` the entry was “inactive”; with `Cc1ccc(S(=O)(=O)Nc2ccc3c(c2)CC(=O)N([C@H](C)CO)C[C@H](C)[C@H](CN(C)Cc2ccc(C(F)(F)F)cc2)O3)cc1`, “active”; with `COc1ccccc1S(=O)(=O)N[C@H]1C=C[C@@H](CC(=O)N2CCN(C)CC2)O[C@H]1CO`, “inactive”.
The entry for `C[C@H](CO)N1C[C@H](C)[C@@H](CN(C)Cc2ccc(-c3ccccc3)cc2)OCc2ccccc2-c2c(n(C)c3ccccc23)C1=O` is “inactive”.
Take `O=c1[nH]c(=O)n([C@H]2C[C@H](O)[C@@H](CO)O2)cc1C(F)(F)F`: the cytotoxicity call was “inactive”.
Turning to `C[C@@H]1CN([C@@H](C)CO)C(=O)c2cc(NC(=O)Cc3ccccc3)ccc2O[C@@H](C)CCCCO[C@@H]1CN(C)C(=O)c1ccccc1`, the cytotoxicity call is “inactive”.
Consider `C=CCC[C@@H](Cc1ccc(F)cc1)C(=O)OC[C@@H](Cc1ccccc1)NC(=O)[C@H](CC=C)CC(=O)N(CCO)Cc1ccccc1`, for which the cytotoxicity call is “inactive”.
`C[C@H](CO)N1C[C@H](C)[C@@H](CN(C)C(=O)Cc2ccncc2)Oc2cc(C#CC3CCCCC3)ccc2S1(=O)=O`: the cytotoxicity call was “inactive”.
The entry for `O=C1c2cccc(O)c2C(=O)c2c(O)cccc21` is “inactive”.
The entry for `C=CCNC(=O)[C@H]1[C@@H]2C(=O)O[C@@H](c3ccccc3)[C@@H](c3ccccc3)N2[C@@H](c2ccccc2OCCO)[C@]12C(=O)Nc1ccc(C#CC3(O)CCCCCC3)cc12` is “inactive”; for `N=C1NC(=O)CS1` it is “inactive”; for `Cc1noc(C)c1NC(=O)N(C)C[C@@H]1Oc2ccc(NC(=O)c3ccncc3)cc2CC(=O)N([C@H](C)CO)C[C@H]1C` it is “inactive”.
`C[C@H](CO)N1C[C@H](C)[C@@H](CN(C)Cc2ccc(Cl)c(Cl)c2)Oc2ccc(NS(=O)(=O)c3ccc(Cl)cc3)cc2C1=O`: the cytotoxicity call was “active”.
The entry for `C[C@@H]1CN([C@@H](C)CO)C(=O)c2cc(NC(=O)CCC(F)(F)F)ccc2O[C@@H](C)CCCCO[C@@H]1CN(C)C(=O)Nc1ccc(C(F)(F)F)cc1` is “inactive”; for `CC1(C)[C@@H](OC(=O)CCC(=O)O)CC[C@]2(C)[C@H]3C(=O)C=C4[C@@H]5C[C@@](C)(C(=O)O)CC[C@]5(C)CC[C@@]4(C)[C@]3(C)CC[C@@H]12` it is “inactive”; for `CNC(=O)C[C@H]1CC[C@@H]2[C@H](COC[C@H](O)CN2C(=O)c2ccccn2)O1` it is “inactive”.
Take `COc1ccc(S(=O)(=O)N(C)C[C@H]2Oc3ccc(NC(=O)Nc4cccc5ccccc45)cc3C(=O)N([C@@H](C)CO)C[C@@H]2C)cc1`: the cytotoxicity call was “inactive”.
The entry for `COc1ccc([Si](C)(C)[C@H]2[C@H](CC(=O)N3Cc4ccccc4C[C@H]3CO)O[C@@]3(C(=O)N(C)c4c(Br)cc(C)cc43)[C@@H]2C)cc1` is “active”; for `O[C@@H](COc1cccc2ncccc12)CN1CCN([C@@H]2c3ccccc3[C@@H]3[C@H](c4ccccc42)C3(F)F)CC1` it is “active”.
With `CCN1C(=O)[C@H]2[C@@H](O)CS[C@H]2C1=O` the entry was “inactive”.
Take `COc1ccc(CN(C)C[C@H]2Oc3ccc(NC(=O)Nc4cccc5ccccc45)cc3CC(=O)N([C@H](C)CO)C[C@H]2C)cc1`: the cytotoxicity call was “active”.
Take `C[C@@H]1CN([C@H](C)CO)C(=O)Cc2cc(NC(=O)Nc3ccc(C(F)(F)F)cc3)ccc2O[C@H]1CN(C)Cc1ccccc1`: the cytotoxicity call is “active”.
The entry for `Cc1ccc(S(=O)(=O)N[C@H]2CC[C@@H](CC(=O)N3CCC(Cc4ccccc4)CC3)O[C@@H]2CO)cc1` is “inactive”; for `COc1ccc(S(=O)(=O)Nc2ccc3c(c2)C(=O)N([C@@H](C)CO)C[C@@H](C)[C@H](CN(C)C(=O)Nc2ccc(F)cc2)OCCCC[C@@H](C)O3)cc1` it is “inactive”; for `CC(C)CC#Cc1cnc2c(c1)C(=O)N([C@H](C)CO)C[C@H](C)[C@@H](CN(C)C(=O)CN1CCOCC1)O2` it is “inactive”.
The entry for `COCCOC(=O)C1=C(C)NC(C)=C(C(=O)OC(C)C)C1c1cccc([N+](=O)[O-])c1` (stereo not drawn) is “inactive”; for `COc1ccc(CN(C)C[C@@H]2OCCCC[C@H](C)Oc3ccc(NC(=O)CCC(F)(F)F)cc3C(=O)N([C@@H](C)CO)C[C@@H]2C)cc1` it is “inactive”; for `COc1ccc(NC(=O)N2CCCCN3[C@H](CN(C)C(C)=O)[C@H](c4ccc(C#Cc5ccccc5)cc4)[C@@H]3C2)cc1` it is “active”.
`C[C@@H]1CN([C@H](C)CO)C(=O)c2cc(NS(=O)(=O)c3ccc(F)cc3)ccc2O[C@@H](C)CCCCO[C@H]1CN(C)Cc1ccc(C(F)(F)F)cc1`: the cytotoxicity call was “inactive”.
In the case of `C=CCC[C@H](Cc1ccc(F)cc1)C(=O)OC[C@H](Cc1c[nH]c2ccccc12)NC(=O)[C@@H](CC=C)CC(=O)N[C@H](CO)Cc1ccccc1`, the cytotoxicity call was “active”.
Regarding `C[C@@H]1CN([C@@H](C)CO)C(=O)Cc2cc(NC(=O)Nc3ccccc3)ccc2O[C@@H]1CN(C)Cc1ccc(-c2ccccc2)cc1`, the cytotoxicity call was “inactive”.
The entry for `C[C@H]1CN([C@@H](C)CO)C(=O)c2cccc(NC(=O)Nc3ccc(C(F)(F)F)cc3)c2O[C@H]1CN(C)S(=O)(=O)c1ccc(F)cc1` is “inactive”.
Turning to `CCCNC(=O)N[C@H]1CC[C@@H](CC(=O)N2CCN(C)CC2)O[C@@H]1CO`, the cytotoxicity call was “inactive”.
In the case of `COc1ccc([C@@H]2CC(=O)c3c(O)cc(O[C@@H]4O[C@H](CO[C@@H]5O[C@@H](C)[C@H](O)[C@@H](O)[C@H]5O)[C@@H](O)[C@H](O)[C@H]4O)cc3O2)cc1O`, the cytotoxicity call is “inactive”.
For the compound `Cc1noc(C)c1NC(=O)Nc1ccc2c(c1)C(=O)N([C@H](C)CO)C[C@@H](C)[C@H](CN(C)Cc1ccc(-c3ccccc3)cc1)O2`, the cytotoxicity call is “inactive”.
With `C[C@H]1CN([C@@H](C)CO)C(=O)c2cc(NC(=O)Nc3cccc4ccccc34)ccc2O[C@@H]1CN(C)C(=O)NC1CCCCC1` the entry was “inactive”; with `O=C(O)/C=C/C(=O)O`, “inactive”; with `O=C(C[C@@H]1C[C@H]2c3cc(NC(=O)NC4CCCC4)ccc3O[C@H]2[C@H](CO)O1)NCc1ccc2c(c1)OCO2`, “inactive”.
The entry for `C[C@@H]1CN([C@@H](C)CO)C(=O)c2cccc(NC(=O)NC3CCCCC3)c2O[C@H]1CN(C)Cc1ccc(C(F)(F)F)cc1` is “inactive”; for `C[C@H](CO)N1C[C@H](C)[C@@H](CN(C)Cc2ccncc2)Oc2ccc(NS(=O)(=O)c3ccc(F)cc3)cc2C1=O` it is “inactive”; for `C[C@@H]1CN([C@H](C)CO)C(=O)c2cc(NC(=O)Nc3ccc4c(c3)OCO4)ccc2O[C@@H](C)CCCCO[C@H]1CN(C)Cc1ccccc1` it is “inactive”.
The entry for `C[C@@H]1CCCCO[C@H](CN(C)Cc2ccc(C(F)(F)F)cc2)[C@H](C)CN([C@@H](C)CO)C(=O)c2cc(NC(=O)Nc3ccc4c(c3)OCO4)ccc2O1` is “inactive”; for `C[C@H]1CN([C@@H](C)CO)C(=O)CCCn2nncc2CO[C@H]1CN(C)C(=O)c1cc(-c2ccccc2)on1` it is “inactive”.
As for `C[C@@H]1CN([C@H](C)CO)C(=O)Cc2cc(NC(=O)C3CCCCC3)ccc2O[C@@H]1CN(C)Cc1ccc(-c2ccccc2)cc1`, the cytotoxicity call is “active”.
The entry for `C[C@@H]1CN([C@@H](C)CO)C(=O)Cc2cc(NC(=O)Nc3ccc(F)cc3)ccc2O[C@@H]1CN(C)Cc1ccc(Cl)c(Cl)c1` is “active”; for `C[C@@H]1CN([C@H](C)CO)C(=O)c2cc(NC(=O)CCCN(C)C)ccc2O[C@@H]1CN(C)C(=O)NC1CCCCC1` it is “inactive”.
The entry for `Cc1ccc(S(=O)(=O)N(C)C[C@H]2Oc3c(NC(=O)Nc4ccc(C(F)(F)F)cc4)cccc3C(=O)N([C@H](C)CO)C[C@H]2C)cc1` is “active”.
Take `CCCCOc1cc(C(=O)OCCN(CC)CC)ccc1N.Cl`: the cytotoxicity call is “inactive”.
`COc1ccc(CN(C)C[C@@H]2OCCCC[C@@H](C)Oc3ccc(NC(=O)Nc4cccc5ccccc45)cc3C(=O)N([C@@H](C)CO)C[C@@H]2C)cc1`: the cytotoxicity call was “inactive”.
Consider `C[C@@H]1CN([C@@H](C)CO)C(=O)Cc2cc(NC(=O)Nc3ccc(C(F)(F)F)cc3)ccc2O[C@@H]1CN(C)Cc1ccc(-c2ccccc2)cc1`, for which the cytotoxicity call is “active”.
On to `C[C@H]1CCCCO[C@@H](CN(C)C(=O)Nc2cccc3ccccc23)[C@@H](C)CN([C@@H](C)CO)C(=O)c2cc(NS(=O)(=O)c3cccs3)ccc2O1`, for which the cytotoxicity call was “inactive”.
The entry for `O=C(O)c1ccoc1` is “inactive”.
With `CN1CCN(C(=O)C[C@H]2C=C[C@H](NC(=O)Nc3ccccc3F)[C@@H](CO)O2)CC1` the entry was “inactive”; with `c1cnc2c(SCc3nc4ccccc4s3)cccc2c1`, “active”; with `COc1ccccc1C#Cc1ccc2c(c1)O[C@@H](CN(C)Cc1ccncc1)[C@H](C)CN([C@@H](C)CO)S2(=O)=O`, “active”.
